{"source": "PubChem BioAssay AID493170", "about": "(National Center for Advancing Translational Sciences (NCATS), 2011)", "note": "Results filed as inconclusive are left out. Activity calls are given as the source filed them. Calls follow the shape of the dose curve; as a rule, active = well fitted inhibition curve with a large enough effect; inconclusive = small, poorly fitted or top-dose-only effect, or effect the other way; inactive = flat fitted curve, though single readings scatter. % is scaled to controls: 0 for no effect and ±100 for the full control effect; potency is read from the fitted curve at half-maximal effect."}
{"molecular_target": "Ubiquitin carboxyl-terminal hydrolase 2 (Homo sapiens) (UniProt O75604)", "sequence (O75604 whole entry, looked up)": "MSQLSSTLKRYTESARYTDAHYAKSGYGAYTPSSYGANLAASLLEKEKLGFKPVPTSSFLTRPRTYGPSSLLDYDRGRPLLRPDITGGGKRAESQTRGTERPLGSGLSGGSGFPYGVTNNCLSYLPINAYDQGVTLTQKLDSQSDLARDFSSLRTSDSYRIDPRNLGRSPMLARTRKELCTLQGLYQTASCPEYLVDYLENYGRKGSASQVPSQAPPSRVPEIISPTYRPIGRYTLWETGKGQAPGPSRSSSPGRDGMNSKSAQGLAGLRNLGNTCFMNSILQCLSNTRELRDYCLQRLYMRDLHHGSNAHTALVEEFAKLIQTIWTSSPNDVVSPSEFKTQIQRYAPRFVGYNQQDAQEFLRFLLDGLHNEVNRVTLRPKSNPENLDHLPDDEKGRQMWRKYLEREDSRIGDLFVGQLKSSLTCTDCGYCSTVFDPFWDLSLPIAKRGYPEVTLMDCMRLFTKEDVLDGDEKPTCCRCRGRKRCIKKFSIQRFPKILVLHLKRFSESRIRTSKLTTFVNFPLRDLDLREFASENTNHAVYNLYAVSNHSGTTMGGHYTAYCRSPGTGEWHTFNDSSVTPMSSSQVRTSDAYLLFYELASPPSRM", "assay": "Ub-rhodamine 110 based assay for inhibitors Ubiquitin-specific Protease USP2a; also: nearly all actives have a fitted effect of over 50% in size", "settings": "USP2a Ub-rhodamine110 cleavage, fluorescence; series mostly up to 38.3 µM; activity change, negative = inhibition: at the top concentration", "description": "NIH Molecular Libraries Probe Centers Network [MLPCN] NIH Chemical Genomics Center [NCGC] MLPCN Grant: XO1-MH079852-01 PI Name: Nicholson, Ben. Progenra Inc, Malvern, PA NCGC Assay Overview: Homeostasis of cellular proteins is maintained through a combination of synthesis and degradation. The pathway that accounts for the majority of protein degradation is the ubiquitin-proteasomal pathway. Ubiquitin (Ub) is highly conserved in all cells and the generation of a multi-Ub chain typically targets proteins for degradation by the proteasome. However, ubiquitination is highly reversible and dynamic. Deubiquitination, the reverse process, is catalyzed through the action of enzymes referred to as isopeptidases or deubiquitinating enzymes (DUBs). This group of enzymes is collectively responsible for maintaining adequate pools of free ubiquitin and regulating the ubiquitination status of cellular proteins. The class of DUBs referred to as the ubiquitin-specific proteases (USP) family functions endoproteolytically to cleave Ub chains from a wide range of protein substrates. USP2a deubiquitinates fatty acid synthase (FASN) which has recently been identified as an emerging oncology target. To identify inhibitors of USP2a a cell-free assay was employed. This assay measures cleavage of a profluorescent substrate (Ub-Rhodamine 110; Boston Biochem Cat#: U-555) by USP2a. The assay gives a fluorescent read-out at excitation/emission wavelengths of 485/531. The USP2a enzyme was provided by Progenra, Inc. licensed for sale by LifeSensors, Inc.\nNCGC Assay Protocol: The assay buffer, prepared fresh at the day of the assay, contains 20mM Tris-HCl pH 8.0, 2mM CaCl2, 2mM beta-Mercaptoethanol, 0.05% CHAPS. 3uL of 10 nM (5 nM final) USP2a, was dispensed into a medium-binding black solid Kalypsys 1,536 well plate using the Kalypsys dispenser. The assay plate was then pinned with 23nL compounds in DMSO with a Kalypsys pintool in columns 5-48 (0.3% final DMSO concentration). The negative control was buffer/DMSO only in column 3. The assay plate is incubated at RT for 30min. Subsequently, 3uL of 300 nM Ub-Rhod110 (150 nM final) was dispensed into the plate using a Kalypsys dispenser. Plates were read after every minute for 7 min on a ViewLux (Perkin Elmer) plate reader using the following wavelengths: Ex 485nm /Em 531nm. Data were normalized to the AC100 inhibition (buffer alone). Concentration-response curves were fitted to the normalized data and the concentration-response curves were then classified based on curve quality (r2), response magnitude and degree of measured activity. The time zero reading was used to flag fluorescence artifacts."}
{"smiles": "Nc1nc(NCCO)nc(NCC2CCCO2)c1[N+](=O)[O-]", "note": "(stereo not given)", "activity change, negative = inhibition": "-7.49% (inactive)"}
{"smiles": "O=C(CN1CCC(O)CC1)N1c2ccccc2C=Cc2ccccc21", "activity change, negative = inhibition": "-2.98% (inactive)"}
{"smiles": "O=C(O)c1cccc(-n2cccc2/C=C2/NC(=O)N(c3ccc(Cl)cc3)C2=O)c1", "Potency": "4.47 µM (active)"}
{"smiles": "CC(=O)c1ccc(NC(=O)CC(NCCC2=CCCCC2)C(=O)O)cc1", "note": "(stereo not given)", "activity change, negative = inhibition": "7.73% (inactive)"}
{"smiles": "CCOC(=O)Cn1c(=O)oc2cc(S(=O)(=O)Nc3cc(Cl)ccc3OC)ccc21", "activity change, negative = inhibition": "-6.33% (inactive)"}
{"smiles": "O=C(/C=C/c1ccc(O)c(O)c1)c1ccc(S(=O)(=O)N2CCCCCC2)cc1", "Potency": "3.98 µM (active)"}
{"smiles": "Cc1cc(C)c2c(N=CN(C)C)c(C(=O)N3CCN(c4ncccn4)CC3)sc2n1", "activity change, negative = inhibition": "-2.46% (inactive)"}
{"smiles": "O=C(CSc1nc(N2CCCCC2)nc(N2CCCCC2)n1)N1CCN(c2ccccc2)CC1", "activity change, negative = inhibition": "-4.93% (inactive)"}
{"smiles": "CCC(CO)Oc1cc(NCc2cccc(C)c2)c2ncn(C(C)C)c2c1", "note": "(stereo not given)", "activity change, negative = inhibition": "-5.97% (inactive)"}
{"smiles": "Cc1ccc(C)c(S(=O)(=O)N2CCN(C(=O)/C=C/c3ccco3)CC2)c1", "Potency": "10 µM (active)"}
{"smiles": "CCOC(=O)c1[nH]c2ccc(OC)cc2c1NC(=O)CCN1CCCC(C)C1", "note": "(stereo not given)", "activity change, negative = inhibition": "-9.84% (inactive)"}
{"smiles": "Cc1cccc(NCc2nc(-c3ccccc3)no2)c1", "activity change, negative = inhibition": "0.203% (inactive)"}
{"smiles": "Cc1cc(N2CCC(C(=O)NC3CC3)CC2)nc(-c2ccccc2)n1", "activity change, negative = inhibition": "-8.29% (inactive)"}
{"smiles": "CSc1ncccc1C(=O)OCC(=O)N1CCOCC1", "activity change, negative = inhibition": "17.7% (inactive)"}
{"smiles": "COc1ccc(S(=O)(=O)N(C)CC(=O)Nc2cccc(C(C)=O)c2)cc1Cl", "activity change, negative = inhibition": "-5.77% (inactive)"}
{"smiles": "COc1ccc(/C=C\\C(=O)O[C@@H]2C(O)C(O[C@@H]3OC(C)[C@H](O[C@@H]4OCC(O[C@H]5O[C@H](CO)[C@@H](O)C(O)C5O)C(O)C4O)C(O)C3O)[C@H](OC(=O)[C@]34CCC(C)(C)C[C@@H]3C3=CCC5[C@@]6(C)CC(O)C(O[C@@H]7OC(CO)C(O)[C@H](O)[C@H]7O)[C@@](C)(C(=O)O)C6CC[C@@]5(C)[C@]3(CO)CC4)O[C@H]2C)cc1", "note": "(stereo not given in full)", "activity change, negative = inhibition": "-12.9% (inactive)"}
{"smiles": "Nc1ccc2nc(-c3ccc(N)c(Cl)c3)[nH]c2c1", "activity change, negative = inhibition": "-10.3% (inactive)"}
{"smiles": "CC1CCCCN1CCNC(=O)c1cnn2ccccc12", "note": "(stereo not given)", "activity change, negative = inhibition": "8.54% (inactive)"}
{"smiles": "O=C(CSc1nc2ccccc2c(=O)n1CC1CCCO1)NCc1ccccc1", "note": "(stereo not given)", "activity change, negative = inhibition": "-13.2% (inactive)"}
{"smiles": "CC(=O)N1CCCc2cc(S(=O)(=O)CCC(=O)N3CCN(c4cccc(C)c4)C(C)C3)ccc21", "note": "(stereo not given)", "activity change, negative = inhibition": "-26.2% (inactive)"}
{"smiles": "COc1ccc(NC(=O)CSc2nc(O)cc(=O)n2-c2ccc(OC)cc2)cc1", "Potency": "11.2 µM (active)"}
{"smiles": "COC(=O)CC1Oc2ccc(C)cc2NC1=O", "note": "(stereo not given)", "activity change, negative = inhibition": "-1.3% (inactive)"}
{"smiles": "Nc1c(C(=O)Nc2ccc3c(c2)OCCO3)nnn1CCc1ccccc1", "activity change, negative = inhibition": "2.3% (inactive)"}
{"smiles": "Cc1nc2cc3ccccc3cc2c(=O)[nH]1", "activity change, negative = inhibition": "-20.4% (inactive)"}
{"smiles": "Cc1ccc(CN2C(=O)N/C(=C\\c3cccn3-c3cccc(C(=O)O)c3)C2=O)cc1", "activity change, negative = inhibition": "-19.5% (inactive)"}
{"smiles": "NC(=O)CC(NC(=O)Cc1ccc(Br)cc1)c1ccc(N2CCC(Cc3ccccc3)CC2)c([N+](=O)[O-])c1", "note": "(stereo not given)", "activity change, negative = inhibition": "-3.24% (inactive)"}
{"smiles": "O=C(COc1ccccc1)N1CCN(C(=O)Cc2ccccc2)CC1", "activity change, negative = inhibition": "1.44% (inactive)"}
{"smiles": "O=C(Nc1cccc(S(=O)(=O)N2CCCC2)c1)c1cncc(Br)c1", "activity change, negative = inhibition": "5.44% (inactive)"}
{"smiles": "c1ccc(Nc2c3c(nc4ncnn24)CCC3)cc1", "activity change, negative = inhibition": "-0.0764% (inactive)"}
{"smiles": "COC(=O)C1Sc2[nH]c(=O)sc2C(c2ccc(Cl)cc2)C1C(=O)OC", "note": "(stereo not given)", "activity change, negative = inhibition": "-5.69% (inactive)"}
{"smiles": "Cc1ccc(SCC(=O)NCC(C)C)cc1", "activity change, negative = inhibition": "-0.9% (inactive)"}
{"smiles": "CN(c1cccc(NC(=O)Nc2cccc(Cl)c2)c1)S(C)(=O)=O", "activity change, negative = inhibition": "-7.59% (inactive)"}
{"smiles": "Cc1ccc(/C=C2/SC(=S)N(c3ccc(S(=O)(=O)Nc4nccs4)cc3)C2=O)cc1", "Potency": "3.55 µM (active)"}
{"smiles": "Cc1noc(/C=C/c2ccco2)c1S(=O)(=O)N1CCC(C(=O)N2CCc3ccccc3C2)CC1", "Potency": "7.94 µM (active)"}
{"smiles": "O=C(COC(=O)c1ccc(NS(=O)(=O)c2cccs2)cc1)Nc1nc2c(F)c(F)c(F)cc2s1", "Potency": "3.55 µM (active)"}
{"smiles": "Cc1ccc([C@H]2C(C(=O)O)=CC[C@@H](c3ccc(Cl)cc3)N2S(=O)(=O)c2ccc(C)cc2)cc1", "Potency": "11.2 µM (active)"}
{"smiles": "CC(=O)N1c2c(cc(Br)cc2S(=O)(=O)NCc2cccnc2)CC1C", "note": "(stereo not given)", "activity change, negative = inhibition": "-1.19% (inactive)"}
{"smiles": "Cc1cccc(NC(=S)NCc2ccc3c(c2)cc(C)n3C)c1C", "activity change, negative = inhibition": "-9.94% (inactive)"}
{"smiles": "NC1=NC2(CCC(c3ccccc3)CC2)n2c(nc3ccccc32)N1", "note": "(stereo not given)", "activity change, negative = inhibition": "-18.1% (inactive)"}
{"smiles": "O=C(OCC(=O)N1CCCCC1)c1cc2ccccc2cc1O", "activity change, negative = inhibition": "1.09% (inactive)"}
